Assay outcomes: PubChem BioAssay, National Center for Advancing Translational Sciences (NCATS)
VP16 counter: inhibits Gal4-VP16 luciferase reporter, ROR gamma counter-screen. Drosophila S2 Gal4-VP16 UAS-luciferase, luminescence, 20 h. AID 2546. Potency, µM (highest dose often 53.6 µM), for inactives: top-dose activity, negative = inhibition, actives largely listed as inhibitors. 310,000 tested, 3.5% active;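 also: Gal4-VP16 expression switched on by copper sulfate through the metallothionein promoter; potency is read from the fitted curve at half-maximal effect; nearly all actives have a fitted effect of over 50% in size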
ELG1 DNA repair: blocks ELG1-dependent DNA repair in HEK293T cells | HEK293T ELG1-luciferase reporter, luminescence, 16 h; DNA damage induced by 5-fluorouridine | 330,000 tested, 2.3% active | Potency, µM (series often up to 46.1 µM), without a hit: at the highest dose activity change, negative = inhibition, most hits filed as inhibitors | AID 504467; also: potency is read from the fitted curve at half-maximal effect; nearly all actives have a fitted effect of over 55% in size
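Luminescence from the luciferase reporter, measured 30 min after ONE-Glo reagent at room temperature, was the read-out. Beforehand, 2,000 cells per well were exposed for 16 hr at 37 °C to 5-fluorouridine together with compound or vehicle.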
DT40 TDP1 CPT: DT40-hTDP1 cell growth loss with CPT; chicken DT40 Tdp1-/-;hTDP1 cells + 20 nM CPT, ATP luminescence, 48 h; Potency, µM (top dose mostly 46.2 µM), for the others: top-dose activity change, negative = growth inhibition, hits mostly inhibitors; 420,000 tested, 12% active; AID 686979; also: potency is read from the fitted curve at half-maximal effect; nearly all actives have a fitted effect of over 55% in size
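Chicken DT40 Tdp1-/- cells complemented with human TDP1, 400 cells/well, exposed to compounds plus 20 nM camptothecin for at least 48 h at 37 C; viability read as ATP content by CellTiter-Glo luminescence.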
IL-1B inflam inh: inflammasome signaling inhibition, IL-1 beta readout; 360,000 tested, 4.7% active; AID 743279; activity change, % at 57.5 µM; THP-1 LPS/ATP IL-1B secretion, AlphaLISA, 16 h; hits give low values; in the data active = activity change below about -50%; inconclusive = mostly about -30% to -49%
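THP-1 cells pretreated 1 hr with compounds (up to 57.5 uM final), then stimulated with LPS (250 ng/mL final) plus ATP (1.25 mM final); secreted IL-1B measured by AlphaLISA after 16 hr, decreased signal indicating inhibition.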
RORg inh: ROR gamma (mouse) transcription inhibition; P51450; Drosophila S2 Gal4-RORgamma UAS-luciferase reporter, 20 h; Potency, µM (highest dose often 53.6 µM), without a hit: at the highest dose activity change, negative = inhibition, actives largely listed as inhibitors; 310,000 tested, 5.4% active; also: potency is read from the fitted curve at half-maximal effect; nearly all actives have a fitted effect of over 60% in size
Target sequence (P51450 whole entry, looked up, the tested form may be a part): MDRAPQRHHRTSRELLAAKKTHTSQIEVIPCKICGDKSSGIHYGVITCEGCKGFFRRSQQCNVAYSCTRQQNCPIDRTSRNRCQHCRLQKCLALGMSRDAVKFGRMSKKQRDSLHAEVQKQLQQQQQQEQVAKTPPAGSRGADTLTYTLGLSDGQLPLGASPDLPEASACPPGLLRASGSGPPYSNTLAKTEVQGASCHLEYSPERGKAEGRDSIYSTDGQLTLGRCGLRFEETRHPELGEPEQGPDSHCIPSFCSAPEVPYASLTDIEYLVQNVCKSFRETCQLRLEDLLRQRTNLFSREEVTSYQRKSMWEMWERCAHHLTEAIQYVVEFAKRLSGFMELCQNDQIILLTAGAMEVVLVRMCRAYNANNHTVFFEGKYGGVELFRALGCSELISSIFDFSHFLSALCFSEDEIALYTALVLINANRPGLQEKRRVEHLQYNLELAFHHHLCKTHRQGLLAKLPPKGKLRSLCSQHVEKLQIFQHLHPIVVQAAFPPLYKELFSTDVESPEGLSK
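A Gal4/UAS one-hybrid system in insect cells: metallothionein-promoter Gal4–ROR gamma fusion plus Photinus luciferase reporter. Copper sulfate 700 uM final, 20 hr ambient incubation, luminescent detection after 10 min with reagent.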
DT40 TDP1 no CPT: qHTS for Inhibitors of human tyrosyl-DNA phosphodiesterase 1 (TDP1): qHTS in cells in absence of CPT; DT40 Tdp1-/- hTDP1 cells, no CPT, ATP luminescence, 48 h; Potency, µM (doses to about 46.2 µM), for the others: at the highest dose activity change, negative = growth inhibition, usual class: inhibitors; 420,000 tested, 15% active; AID 686978, 2013; also: potency is read from the fitted curve at half-maximal effect; nearly all actives have a fitted effect of over 55% in size
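Readout: luminescence from CellTiter-Glo after 30 min in the dark at RT. Cells: DT40 Tdp1-/- with stable hTDP1, 400/well. Exposure: compounds alone, ≥48 hr, 37 °C.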
An asterisk follows results filed as active; ? = inconclusive; · = not tested or not shown; [ ] = another dose, or the depositor's remark. Shown are actives, neighbours in structure and some others; about 21% of the full set was active somewhere. Unless noted, calls follow the shape of the dose curve; as a rule, active = well fitted curve in the direction sought with a large enough effect; inconclusive = small, poorly fitted or top-dose-only effect, or another doubt; inactive = no such curve, though single readings can be large; an effect the other way counts as inactive or inconclusive. % is scaled to controls: 0 for no effect and ±100 for the full control effect.

SMILES | VP16 counter | ELG1 DNA repair | DT40 TDP1 CPT | IL-1B inflam inh | RORg inh | DT40 TDP1 no CPT
CC1C(=O)N(Cc2cn(CCC3OCCO3)nn2)CCS(=O)(=O)N1Cc1ccc(-c2ccc(F)nc2)cc1 (centres undefined) | · | · | -24.5% | -17.7 | · | ?
O=C1C(Cl)=C(NCCN2CCCCC2)C(=O)c2ccccc21 | ? | 20.6µM* | 4.11µM* | -100.7* | 10µM* | ?
COc1cccc(C2=CC(c3cc(OC)ccc3OC)n3nnnc3N2)c1 (centres undefined) | 24.3% | ? | 7.31µM* | -76.6* | 6.5% | 6.51µM*
COc1cc(NC(=S)N2CCN(CCO)CC2)c(OC)cc1Cl | -4.1% | 17.9% | -12.1% | 21.3 | -10.5% | -5.5%
CCOc1ccc(CCNC(=O)CS(=O)Cc2nc(-c3ccccc3C)oc2C)cc1OCC (centres undefined) | 7.5% | ? | ? | 2.7 | -8.0% | ?
COc1ccccc1OCCNC(=O)c1cccc(S(=O)(=O)N2CCN(Cc3ccccc3)CC2)c1 | · | 20.6µM* | 18.4µM* | -22.9 | · | ?
CCOC(=O)CNC(=O)C1CCCN(c2ncccn2)C1 (centres undefined) | -3.8% | -2.0% | 29.1µM* | -6.6 | -1.3% | -7.3%
O=C1NC[C@@H](CCCCN2C[C@H](Cc3ccc(O)cc3)N(CCc3ccccc3)C(=O)C2=O)N(CCC2CCCCC2)C1=O | · | · | 1.9% | ? | · | -3.8%
O=C([O-])[C@@H]1[O][Sb+]([O][Sb+]2[O][C@H]([C@H](O)CO)[C@H](O)[C@H](C(=O)[O-])[O]2)[O][C@H]([C@H](O)CO)[C@@H]1O | -3.6% | · | · | · | 1.0% | ·
O=C(COC(=O)/C=C/C(=O)N1CCN(c2ccccc2)CC1)NC(c1ccccc1)c1ccccc1 | ? | -13.5% | ? | -54.4* | ? | ?
CCc1cccc(C)c1NC(=O)CO/N=C(\C)c1cc2ccccc2o1 | 13.3% | -27.4% | 18.4µM* | -2.1 | 0.9% | 23.1µM*
Cc1cc(=O)oc2cc(NC(=O)C3CCCC3)ccc12 | -8.1% | ? | -12.2% | -29.5 | 13.2% | -12.0%
CC(C)CNc1ncnc2c1ncn2[C@H]1CN(Cc2ccc(Cl)cc2)C[C@@H](CO)O1 | · | · | ? | -9.8 | · | ?
Cc1c(CNCCc2ccc(S(N)(=O)=O)cc2)c(C(=O)O)c(C)n1Cc1ccc(Cl)cc1 | · | · | -1.3% | · | · | ?
COc1ccc2c(c1)CCc1sc(NC(=O)c3ccc(Cl)cc3)nc1-2 | · | · | 18.4µM* | · | · | 20.6µM*
CCOc1cc(/C=N\NC(=O)c2ccc(NC(=O)CC)cc2)ccc1OC(=O)c1ccccc1 | -3.3% | 4.8% | 18.4µM* | -11.1 | 2.0% | ?
C(=N\Nc1nncc2ccccc12)/c1ccccn1 | 3.55µM* | ? | 2.31µM* | 149.7 | 1.41µM* | 2.91µM*
O=C(CN1CCN(S(=O)(=O)c2ccc(Cl)cc2)CC1)NC1CCCC1 | 5.6% | 4.0% | 9.1% | -5.7 | -2.3% | 0.6%
Cc1cc(C)n2nc(SCC(=O)Nc3ccc(O)cc3)nc2n1 | -1.8% | -7.5% | 2.1% | 18.2 | 4.8% | -4.0%
COc1ccccc1OC(C)C(=O)NCC1(N2CCOCC2)CCCCC1 (centres undefined) | · | · | 23.1µM* | · | · | 18.4µM*
O=C1NC[C@H](CCCCN2CCN(CCc3ccccc3)C(=O)C2=O)N(Cc2ccccc2)C1=O | · | · | 1.1% | 13.5 | · | 0.1%
COc1ccc(C(=O)N2CCC3(CCN(Cc4cc(C(F)(F)F)cc(C(F)(F)F)c4)CC3)CC2)cc1 | -10.4% | · | 23.1µM* | · | 1.3% | ?
NC(=O)c1cccn1Cc1cccc(Cl)c1 | ? | -13.0% | 20.6µM* | 19.8 | ? | ?
Cc1cc(NC(=O)CSc2ccc(Cl)cc2)no1 | -6.1% | 18.5% | 13µM* | -15.8 | 31.9% | 16.4µM*
COc1ccc(C2c3cc(OC)c(OC)cc3CC(=O)N2c2ccc(C)cc2)cc1 (centres undefined) | · | · | 13µM* | · | · | 20.6µM*
